MCF10A rereplic: A quantitative high throughput screen for small molecules that induce DNA re-replication in MCF 10a normal breast cells; MCF 10A DNA re-replication, Hoechst nuclear intensity, 48 h; Potency, µM (doses to about 46.1 µM), most hits filed as activators; 2.9% of 350,000 active; AID 624296, 2012; note: nearly all actives have a fitted effect of over 50% in size
KB-3-1 cytotox: qHTS assay for MDR1-selective chemotherapeutics: Primary screen using the parental adenocarcinoma cell KB-3-1. KB-3-1 viability, CellTiter-Glo ATP luminescence, 72 h. Potency, µM (titrated, usually from 46.1 µM), hits mostly cytotoxic. 1.4% of 400,000 active; note: nearly all actives have a fitted effect of over 60% in size
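Screening of KB-3-1 cells (DMEM, 10% FBS, phenol-red free) ran from lowest to highest compound concentration; after 72 h at 37 °C viability was read luminescently and curves fitted.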
SW480 rereplic: A quantitative high throughput screen for small molecules that induce DNA re-replication in SW480 colon adenocarcinoma cells; 1.8% of 340,000 active; Potency, µM (series often up to 46.1 µM), actives largely listed as activators; SW480 DNA re-replication, Hoechst DNA content imaging, 48 h; note: nearly all actives have a fitted effect of over 55% in size
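Treated cells incubate 48 hr (37 C, 5% CO2), are stained 40 min with Hoechst, and nuclear fluorescence is enumerated; a rise in nuclei with high DNA signal marks re-replication.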
ELG1 DNA repair: qHTS screen for small molecules that inhibit ELG1-dependent DNA repair in human embryonic kidney (HEK293T) cells expressing luciferase-tagged ELG1; Potency, µM (titrated, usually from 46.1 µM), most hits filed as inhibitors; HEK293T ELG1-luciferase reporter, luminescence, 16 h; DNA damage induced by 5-fluorouridine; 2.3% of 330,000 active; note: nearly all actives have a fitted effect of over 55% in size
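Overnight (16 hr) co-exposure of 2,000 cells/well to 5-fluorouridine and compound at 37 °C preceded detection. Luciferase was quantified via ONE-Glo luminescence; loss of signal denotes inhibition.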
KB-V1 cytotox: qHTS assay for MDR1-selective chemotherapeutics: Primary screen using the drug-selected MDR subline cells KB-V1; KB-V1 MDR cells viability, CellTiter-Glo, 72 h; Potency, µM (highest dose often 46.1 µM), most hits filed as cytotoxic; 3.4% of 400,000 active; note: nearly all actives have a fitted effect of over 60% in size
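KB-V1 MDR subline cells in DMEM (phenol-red free, 10% FBS) exposed to compounds in qHTS concentration series for 72 h at 37 degrees C. Viability read by CellTiter-Glo luminescence; concentration-effect curves fitted after normalization and correction.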
Of the large screens only hits and unclear results are named; the others gave an inactive call; ! = not active in a repeat. Sampled rows, rich in hits. Any-hit rate of the full collection: about 8.2%. Calls come from the whole dose curve; as a rule, active = well fitted curve in the direction sought with a large enough effect; inconclusive = small, poorly fitted or top-dose-only effect, or another doubt; inactive = no such curve, though single readings can be large; an effect the other way counts as inactive or inconclusive.

OCC1OC(n2cnc3c(NO)ncnc32)C(O)C1O (stereo unspecified)	KB-3-1 cytotox inconclusive (no result: MCF10A rereplic, SW480 rereplic, ELG1 DNA repair)
Cc1c(Cl)cccc1NC(=O)C(=O)NCCc1csc(-c2cccc(F)c2)n1	none (no result: MCF10A rereplic, SW480 rereplic, ELG1 DNA repair)
O=C(Nc1nc2ccc(S(=O)(=O)N3CCCC3)cc2s1)C1CCCCC1	MCF10A rereplic 10µM, KB-3-1 cytotox 2.6µM, SW480 rereplic 7.3µM, ELG1 DNA repair inconclusive, KB-V1 cytotox 3.7µM
S=C(NCC1CCCCC1)Nc1ccc(Oc2ccccc2)cc1	MCF10A rereplic 18.4µM, KB-3-1 cytotox inconclusive, KB-V1 cytotox inconclusive
O=C(CC1C(=O)N(c2ccc(F)cc2)C(=O)N1Cc1ccc2c(c1)OCO2)Nc1ccc(F)cc1 (stereo unspecified)	none (no result: MCF10A rereplic, SW480 rereplic, ELG1 DNA repair)
COc1cccc(-c2nnc3n2N=C(c2cc(OC)ccc2OC)CS3)c1	MCF10A rereplic inconclusive, ELG1 DNA repair 18.4µM
O=C(O)c1ccc(CN2C(=O)c3ccc(C(=O)O)cc3C2=O)cc1	none
COc1cccc(OCc2cc(C3Nc4ccccc4C(=O)N3c3ccccc3)ccc2OC)c1 (stereo unspecified)	KB-3-1 cytotox inconclusive (no result: MCF10A rereplic, SW480 rereplic, ELG1 DNA repair)
O=C(Cc1cccc(NC(=O)C2CCCN(C(=O)c3ccccc3)C2)c1)Nc1cccc(C(=O)N2CCCCC2)c1 (stereo unspecified)	MCF10A rereplic inconclusive (no result: ELG1 DNA repair)
CCOc1ccc(NCC(=O)Nc2ccc(Cl)cc2C)cc1	MCF10A rereplic inconclusive, SW480 rereplic inconclusive, KB-V1 cytotox inconclusive
CCS(=O)(=O)N1Cc2ccccc2CC1C(=O)NC(C)C12CC3CC(CC(C3)C1)C2 (stereo unspecified)	MCF10A rereplic inconclusive
C=CCn1c(SCc2c(C)noc2C)nc2sc(C)c(C)c2c1=O	MCF10A rereplic 23µM, SW480 rereplic inconclusive, ELG1 DNA repair inconclusive
CC(=O)Nc1nc2cc3c(cc2s1)OCCO3	KB-3-1 cytotox inconclusive, ELG1 DNA repair inconclusive
CCOCCOC(=O)c1[nH]c2c(c1C)C(=O)CC(c1cccs1)C2 (stereo unspecified)	MCF10A rereplic inconclusive, KB-3-1 cytotox 0.92µM, SW480 rereplic 1.2µM, ELG1 DNA repair inconclusive, KB-V1 cytotox 1.2µM
Cn1c(=O)c2c(nc(N3CCN(Cc4ccccc4)CC3)n2CCCc2ccccc2)n(C)c1=O	MCF10A rereplic inconclusive, KB-3-1 cytotox inconclusive, ELG1 DNA repair 11.6µM, KB-V1 cytotox inconclusive
COc1cc(C(=O)N2CCN(c3ccc([N+](=O)[O-])cc3)CC2)ccc1OCc1c(C)noc1C	KB-V1 cytotox inconclusive
COc1ccccc1CCC(=O)O	none (no result: MCF10A rereplic, SW480 rereplic, ELG1 DNA repair)
CCOC(=O)c1sc(Nc2nc3ccc(OC)cc3s2)cc1C	MCF10A rereplic 18µM, SW480 rereplic inconclusive
CCOC(=O)c1[nH]ncc1CN1CCCC(C(=O)c2cccc(OC(C)C)c2)C1 (stereo unspecified)	none
CC1(C(=O)NC2CCCCC2)CCC(=O)N1CC(F)(F)F (stereo unspecified)	none (no result: MCF10A rereplic, SW480 rereplic, ELG1 DNA repair)
Cn1c(=O)oc2cc(S(=O)(=O)N3CCCC(C(=O)N4CC=C(c5ccccc5)CC4)C3)ccc21 (stereo unspecified)	ELG1 DNA repair 5.8µM (no result: MCF10A rereplic, KB-3-1 cytotox, SW480 rereplic, KB-V1 cytotox)
COc1ccc(C2CCCN2C(=S)Nc2ccc(C)c(C)c2)cc1OC (stereo unspecified)	ELG1 DNA repair 26µM, KB-V1 cytotox inconclusive
O=C(OCCOc1ccccc1)c1cccc(S(=O)(=O)N2CCOCC2)c1	KB-V1 cytotox 18µM
O=C(Nc1nc(-c2ccncc2)cs1)c1ccco1	ELG1 DNA repair inconclusive, KB-V1 cytotox inconclusive
O=c1[nH]cnc2nc[nH]c12	none (no result: KB-3-1 cytotox, ELG1 DNA repair, KB-V1 cytotox)
O=C(OCC(=O)N1CCCCCC1)c1ccc([N+](=O)[O-])cc1Cl	MCF10A rereplic 0.82µM
C[C@H](O)[C@@H]1CN2CCc3c([nH]c4ccc(-c5ccc6c(c5)OCO6)cc34)[C@@H]2C[C@@H]1N(C)C(=O)NC1CCCCC1	KB-3-1 cytotox 0.58µM, KB-V1 cytotox inconclusive (no result: MCF10A rereplic, SW480 rereplic, ELG1 DNA repair)
OCc1ccccc1SSc1ccccc1CO	MCF10A rereplic 18µM, KB-3-1 cytotox inconclusive, SW480 rereplic inconclusive, KB-V1 cytotox inconclusive (no result: ELG1 DNA repair)
O=C(CN1C(=O)NC(Cc2c[nH]c3ccccc23)C1=O)Nc1cccc(S(=O)(=O)N2CCCCCC2)c1 (stereo unspecified)	KB-3-1 cytotox inconclusive, ELG1 DNA repair 21µM
Cc1[nH]c2ccccc2c1CCNC(=O)c1ccc2c(c1[N+](=O)[O-])C(=O)c1ccccc1C2=O	MCF10A rereplic inconclusive, SW480 rereplic inconclusive, KB-V1 cytotox 16µM
CCN(CC)S(=O)(=O)c1ccc(NC(=O)C2c3ccccc3Oc3ccccc32)cc1	KB-V1 cytotox 18µM
COC(=O)c1cc(-c2c(C)oc3cc(OC)ccc3c2=O)c(C)o1	KB-V1 cytotox 18µM
O=C(COc1ccccc1)NCC1CCCO1 (stereo unspecified)	none
Cc1cc(NC(=O)c2ccc(NC(=O)c3cccs3)cc2)no1	ELG1 DNA repair inconclusive, KB-V1 cytotox 14.6µM
Cc1cc(N/N=C/c2ccc(N(C)C)cc2)nc(NCc2ccccc2)n1	MCF10A rereplic 8.2µM, SW480 rereplic 21µM, ELG1 DNA repair inconclusive
Cc1sc2nc(-c3ccccn3)[nH]c(=O)c2c1-c1ccccc1	MCF10A rereplic inconclusive, KB-3-1 cytotox inconclusive, SW480 rereplic 23.1µM
COc1ccc(C(=O)OCC(=O)Nc2ccc(OC)c(S(=O)(=O)N3CCCCC3)c2)cc1[N+](=O)[O-]	SW480 rereplic inconclusive
CN(C(=O)Nc1ccc(Cl)cc1Cl)[C@H]1c2cc(Br)ccc2OC[C@H]1CO	MCF10A rereplic inconclusive, KB-3-1 cytotox inconclusive, SW480 rereplic inconclusive, ELG1 DNA repair 21µM, KB-V1 cytotox inconclusive
COc1ccc(NC(=O)C2(C)CCN2C)cc1OC (stereo unspecified)	none (no result: MCF10A rereplic, SW480 rereplic, ELG1 DNA repair)
COc1ccc(C(C)=O)cc1CSc1nnc(C)n1-c1ccccc1	KB-V1 cytotox 20.6µM
COc1ccc(/C=C/C(=O)c2ccc3c4c(cccc24)CC3)cc1	MCF10A rereplic 18µM, KB-3-1 cytotox inconclusive, SW480 rereplic inconclusive, KB-V1 cytotox inconclusive
O=C(Nc1c(C(=O)N2CCOCC2)cnn1-c1ccccc1)c1ccccc1F	none
COc1ccccc1OCCn1cc(/C=C(\C#N)C(=O)NCc2cccs2)c2ccccc21	ELG1 DNA repair inconclusive, KB-V1 cytotox 18µM
C/C(N)=C(/C#N)C(=O)COC(=O)c1ccc(OCC2CCCO2)cc1 (stereo unspecified)	ELG1 DNA repair inconclusive
Nc1[nH]c(C(=O)c2ccccc2)c(-c2ccncc2)c1C(=O)NCc1ccc(Cl)cc1	KB-V1 cytotox inconclusive (no result: MCF10A rereplic, SW480 rereplic, ELG1 DNA repair)
Cc1nc(-c2ccc(S(=O)(=O)NCC3CCN(C(=O)OC(C)(C)C)CC3)s2)cs1	ELG1 DNA repair 21µM
O=C(Cc1cccs1)Nc1nnc(-c2ccc(F)cc2)s1	ELG1 DNA repair inconclusive
CN(C)C(=O)c1cccc(-c2cccc(-c3nc(C(=O)NCc4ccccc4)cc4c3[C@H](CCO)N(S(=O)C(C)(C)C)C4)c2)c1 (stereo partly specified)	none (no result: MCF10A rereplic, SW480 rereplic, ELG1 DNA repair)
CNC(=S)N/N=C1\C(=O)c2cccc3cccc1c23	MCF10A rereplic 10µM, KB-3-1 cytotox inconclusive, SW480 rereplic inconclusive, ELG1 DNA repair inconclusive, KB-V1 cytotox inconclusive

Assay outcomes (PubChem)
